Source: PubChem BioAssay AID2280 (The Scripps Research Institute Molecular Screening Center, 2010)
Among all 320,000 compounds or so, about 1,400 (0.44%) were called active. The list comes from a sample in which actives are over-represented; it also holds similar structures and randomly drawn compounds. A number with no mark means an inactive call.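 The calls were made as follows: active = percent inhibition above a per-plate cutoff, the plate mean of test compounds plus 3 SD (cut at about 30% in these data); inactive = the rest.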

biological target: Female germline-specific tumor suppressor gld-1 (Caenorhabditis elegans) (UniProt Q17339); experiment: small molecules blocking C. elegans GLD-1 RNA recognition – biochemical, fluorescence polarization, primary screen (AID 2280); conditions: purified GLD-1 + fluorescein TGE RNA, at 5.96 µM, active compounds read high;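 also: 0% = DMSO wells with GLD-1 and probe and 100% = wells lacking GLD-1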
Sequence (Q17339 whole entry, looked up): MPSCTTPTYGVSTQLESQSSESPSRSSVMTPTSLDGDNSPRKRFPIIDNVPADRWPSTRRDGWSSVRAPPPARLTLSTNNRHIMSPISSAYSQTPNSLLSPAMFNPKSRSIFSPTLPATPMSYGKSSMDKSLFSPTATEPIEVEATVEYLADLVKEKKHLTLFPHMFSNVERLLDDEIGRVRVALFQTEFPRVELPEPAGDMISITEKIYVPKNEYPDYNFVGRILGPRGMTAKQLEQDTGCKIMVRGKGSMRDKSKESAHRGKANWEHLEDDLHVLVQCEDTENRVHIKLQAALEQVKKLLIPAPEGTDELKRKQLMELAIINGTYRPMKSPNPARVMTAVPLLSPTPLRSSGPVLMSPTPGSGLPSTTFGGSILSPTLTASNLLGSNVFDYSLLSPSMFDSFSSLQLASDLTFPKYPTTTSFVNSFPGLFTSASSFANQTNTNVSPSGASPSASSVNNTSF

SMILES | inhibition
Cc1ccc(C2(C)NC(=O)N(CC(=O)N3CC(=O)Nc4ccccc43)C2=O)cc1 (stereo not given) | -0.04%
CCC(=NC1CC(C)(C)NC(C)(C)C1)C1=C(O)CC(C)(C)CC1=O | 0.57%
Cc1ccc(CNC(=O)C2CCCN2S(=O)(=O)c2ccc3c(c2)C(C)(C)C(=O)N3C)cc1 (stereo not given) | -3.08%
O=C(OCC1OC(Oc2ccc(O)cc2)C(O)C(O)C1O)c1ccccc1 (stereo not given) | 2.13%
Cc1ccc(NC(=O)C(C)c2cccc(C(=O)c3ccccc3)c2)cc1 (stereo not given) | 2.46%
CCOCC(=O)NCc1ccc2c(c1)cc(C)n2C | 25.6%
COC(=O)c1sc(NC(=S)NC(=O)c2ccc(C)cc2)nc1C | 60.9% (active)
COc1cc2c(cc1NC(=O)COC(=O)/C=C/c1ccccc1)oc1ccccc12 | 1.91%
Cc1ccc(CNC(=O)CC(NC(=O)c2ccccc2)c2ccccc2)cc1 (stereo not given) | 6.67%
COCCN1C=C2C(=O)C(C)(OC(=O)C3CCCC3)C(=O)C=C2C=C1c1ccsc1 (stereo not given) | 23.1%
CCOc1ccc(C2=CC(c3ccccc3)n3ncnc3N2)cc1 (stereo not given) | 11.7%
COc1cc(C(=O)N2C(=O)c3cccc(N)c3C2=O)cc(OC)c1OC | 10.9%
CCn1c(=S)[nH]c2sc3c(c2c1=O)CCCCC3 | -5.76%
Brc1ccc(C2=CC(c3ccco3)n3ncnc3N2)cc1 (stereo not given) | 158% (active)
Cc1nn(C)cc1C(=O)c1ccccc1 | 1.39%
CC1CC(C)CN(S(=O)(=O)c2cccc(C(=O)N3C(=O)c4cccc(N)c4C3=O)c2)C1 (stereo not given) | 31.4% (active)
CCOc1ccc(C(=O)NC2CCN(C(=O)Nc3ccccc3OC)CC2)cc1 | 0.46%
CC(C)N(C(=O)COC(=O)c1ccccc1C(=O)N1CCN(c2ccc(F)cc2)CC1)C(C)C | 6.66%
Cc1cccc(N2C(=O)SC(SC(=Nc3ccccc3)Nc3ccccc3)C2=O)c1 (stereo not given) | 10.3%
O=S(=O)(c1ccc(Cl)cc1)N1CCCN(c2ccc(C(F)(F)F)cn2)CC1 | 3.79%
COc1ccc(C(C(=O)NC(C)(C)C)N(Cc2ccc(F)cc2)C(=O)CCC(=O)Nc2cc(C)on2)cc1 (stereo not given) | 3.47%
Cc1ccc(S(=O)(=O)C(C#N)c2nc3ccccc3nc2N2CCCC2)cc1C (stereo not given) | 54.9% (active)
COC(=O)CCCC1=CC2=C(c3ccccc3)C(=O)C(C)(OC(=O)C3CCCC3)C(=O)C2=CN1c1ccc(OC)cc1 (stereo not given) | 7.24%

SMILES | inhibition
CC(C)CCn1c(=O)c2c(nc3n2CCCN3Cc2ccccc2)n(C)c1=O | 2.24%
COc1ccccc1CNC(=O)c1ccc(Cl)c(S(=O)(=O)N2CCCC2)c1 | 0.54%
COCCn1c(SCC(=O)N2CCCCCC2)nc2c(c1=O)SCC2 | -2.72%
CCN(CC(=O)Nc1ccccc1OC)C(=O)CC1CC2CCC1C2 (stereo not given) | -0.14%
CC1CCCCC1NC(=O)Cn1c(=O)cnc2ccccc21 (stereo not given) | -4.13%
O=C(c1cnccn1)N1CCN(S(=O)(=O)c2cccc(Cl)c2)CC1 | 3.23%
C[C@@H]1CC[C@@]2(OC1)O[C@H]1C[C@H]3[C@@H]4CC=C5C[C@@H](O)[C@H](O)C[C@]5(C)C4CC[C@]3(C)[C@H]1[C@@H]2C (stereo not given in full) | -7.94%
CCOc1ccc2nc(N3CCCN(C(=O)Nc4ccccc4C)CC3)c(C#N)cc2c1 | 42% (active)
Oc1ccc(-c2onc3ccc(Cl)cc23)cc1 | 8.29%
COc1ccc(Cl)cc1NC(=O)C(C)N1CCc2ccccc21 (stereo not given) | -0.08%
COC/C=C/C1=CC2=CC(=O)C(C)(OC(=O)CCC(=O)OC)C(=O)C2=CO1 (stereo not given) | 46.7% (active)
COc1ccc(C)cc1NC(=S)Nc1ccccc1SC | -6.51%
CCCCNc1c(-c2cccc(Sc3ccc(OC)cc3)c2)nc2ccccn12 | 2.4%
O=C(COC(=O)Cn1cnc2ccccc21)Nc1cccc2c1C(=O)c1ccccc1C2=O | 78.6% (active)
Cc1ccc(Cn2nnc3c(=O)[nH]c(C4CCN(S(=O)(=O)/C=C/c5ccccc5)CC4)nc32)cc1 | 1.59%
CCN(C[C@H]1N[C@@](CC)(C(=O)OC)[C@H]2C(=O)N(C)C(=O)[C@@H]12)C(=O)Nc1ccc(F)cc1 | 1.26%
CN(CCOc1ccccc1)C(=O)c1cc(-c2ccco2)nc2ccccc12 | 44.1% (active)
CCCN(CC(=O)Nc1ccccc1OC)C(=O)CCC(=O)c1ccc(F)cc1 | 54.8% (active)
COCCN(C(=O)c1ccccc1F)c1c(N)n(Cc2ccccc2)c(=O)[nH]c1=O | 1.28%
Cc1ccc(C)c(OCCC(=O)OCC(=O)N2CCN(c3ccccc3)CC2)c1 | -2.09%
CCOC(=O)C1CCN(C(=O)CC2C(=O)N(Cc3ccccc3)C(C)c3nc4ccccc4n32)CC1 (stereo not given) | 3.57%
CCN(c1ccc2c(c1)OCO2)S(=O)(=O)c1cc(Br)cc2c1N(C(=O)C1CC1)CC2 | 2.82%
COc1ccccc1C1CCN(c2ccc([N+](=O)[O-])cn2)CC1 | 3.13%

SMILES | inhibition
Cc1ccccc1Nc1nc(N)nc(CN2CCN(c3ccccn3)CC2)n1 | 2.81%
Cc1cc(NC(=O)CSc2nc3c(cc2C#N)CCCCC3)no1 | 6.13%
O=S(=O)(NCCCCCCNS(=O)(=O)c1c(F)cccc1F)c1ccc2c(c1)OCCO2 | -2.33%
O=C(Cn1cnc2ccccc21)Nc1ccccc1-c1ccccc1 | 1.53%
Cc1nn(C(=O)c2ccoc2C)c(N)c1-c1ccccc1 | 126% (active)
c1ccc(-n2nnnc2N2CCOCC2)cc1 | -16.6%
CSCCC(NS(=O)(=O)c1ccc2c(c1)oc(=O)n2C)C(=O)NCc1ccccc1 (stereo not given) | 4.5%
O=C(C1=C(O)C(=O)N(Cc2ccccc2)C1c1cccnc1)c1ccco1 (stereo not given) | -1.41%
CC(C)(C)c1ccc(Cn2nnc3c(=O)[nH]c(C4CCCN(C(=O)c5ccco5)C4)nc32)cc1 (stereo not given) | 4.28%
CC(=O)N/C(=N/c1nc(C)cc(C)n1)Nc1ccc(F)cc1F | -1.91%
CC/C(C)=N/Nc1nc2sc3c(c2c(=O)[nH]1)CC(C)(C)OC3 | 62.3% (active)
CC1CCN(C(=O)Cn2nnnc2CN2CCOCC2)CC1 | 0.79%
Cc1sc2ncnc(SCC(=O)Nc3ccc(CN4CCCC4)cc3)c2c1C | -0.9%
C/C(=N\NC(=O)c1ccoc1C)c1ccccc1O | 2.44%
CCCN1CC=C2C(C#N)=C(N)C(C#N)(C#N)C(c3cc(OC)ccc3OC)C2C1 (stereo not given) | 49% (active)
C=CCN1C=C2C(=O)C(C)(OC(=O)CCc3ccccc3)C(=O)C=C2C=C1c1ccc(C#N)cc1 (stereo not given) | 18.7%
CSc1ccccc1NC(=O)C(C)N1C(=O)c2ccccc2S1(=O)=O (stereo not given) | -0.85%
CN(C)C=NC(=O)c1cccn1-c1ncc(C(F)(F)F)cc1Cl | 3.24%
COC(=O)c1cn(C)c2ccc(S(=O)(=O)N3CC(C)CC(C)C3)cc2c1=O (stereo not given) | 3.86%
CC1=CC2=NC(=O)/C(=C/c3coc4ccccc4c3=O)C(=N)N2O1 | 32.9% (active)
CC[N+](C)(CC)CCC[n+]1c(-c2ccccc2)c2cc(N)ccc2c2ccc(N)cc21 | 62.4% (active)
C[C@H]1CN([C@@H](C)CO)C(=O)Cc2cc(NS(C)(=O)=O)ccc2O[C@@H]1CN(C)CC1CC1 | 0.15%
O=C(COC(=O)[C@H](Cc1ccccc1)NC(=O)c1cccs1)Nc1cc(F)ccc1F | 8.92%

SMILES | inhibition
Cc1ccc(OCC(=O)Nc2ccc(C(=O)O)cc2NC(=O)COc2ccc(C)c(C)c2)cc1C | 8.42%
O=S(=O)([N-]c1nc2ccccc2nc1-[n+]1ccc(Cc2ccccc2)cc1)c1ccc(Br)s1 | 94.1% (active)
COc1ccc(C(C)=O)cc1COC(=O)Cn1cnc2ccccc2c1=O | -1.6%
CC1=C(C(=O)OCc2ccccc2)C(c2ccco2)n2ncnc2N1 (stereo not given) | 0.86%
COc1ccccc1-n1c(SCC(=O)Nc2cccc(C(=O)O)c2)nnc1-c1ccccc1O | 6.18%
COc1cc(N2CCCC2)c(OC)cc1/C=C(/C#N)c1cccc(Br)c1 | -45.9%
CCOc1cc(/C=C2/C(=N)N3OC(C)=CC3=NC2=O)ccc1OC | -3.88%
CCC(=O)Nc1ccc(S(=O)(=O)Nc2c(NC)c3ccccc3oc2=O)cc1 | 0.71%
COC(=O)c1ccc(SCc2ccccc2)nc1 | -5.64%
CC(NC(=O)c1ccco1)c1ccc2c(c1)OCO2 (stereo not given) | -0.47%
CC(C)n1cnc2c(NCc3ccccc3)cc(N[C@@H](CO)Cc3ccccc3)cc21 | 43.8% (active)
COc1cccc(NC(=O)NCCN2CCCCC2)c1 | 11.7%
CNC(=S)NNC(=O)c1cccn(Cc2ccccc2)c1=O | 3.04%
COc1ccc(CCN2C(=O)CC(N3CCC(C(N)=O)CC3)C2=O)cc1OC (stereo not given) | 1.78%
CCCOc1ccc(N2C(=O)CC(N(CCc3ccc(S(N)(=O)=O)cc3)C(C)=O)C2=O)cc1 (stereo not given) | -1.23%
CCOC(=O)c1ccccc1CN1C(=O)c2ccccc2S1(=O)=O | 1.98%
CCN1CCC2(CC1)N=C(c1ccc(F)cc1)C(=S)N2C(=O)c1ccc(C)cc1 | 7.8%
CCOC(=O)c1cc(C#N)c(N2CCCCC2)nc1-c1ccccc1 | -3.77%
CCN(C[C@H]1N[C@@](CC)(C(=O)OC)[C@H]2C(=O)N(Cc3ccccc3)C(=O)[C@@H]12)S(=O)(=O)c1ccc(C(F)(F)F)cc1 | 7.64%
O=C1NCCn2nc3ccccc3c21 | -0.55%
O=C(c1cc(COc2ccc(F)cc2F)on1)N1CCOCC1 | -0.95%
